From PubChem BioAssay (NCI)
Compounds without any hit were thinned out: in the full panel of roughly 83,000, 20% have a hit.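 In brief: 96-well plates, 48 h treatment, single concentration, percent growth endpoint.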 Calls of active or inactive are those of the source. The calls were made as follows: active = growth percent below 10; inactive = the rest.

Experiments:
Assay in all cases: NCI-60 one-dose screen, 48 h (100 = growth as untreated, 0 = no growth, -100 = all killed)
Conditions in all cases: 10 µM unless noted
HCT-15 colon = tested on: HCT-15 colon
HT29 colon = tested on: HT29 colon
SNB-75 CNS = tested on: SNB-75 CNS
SNB-19 CNS = tested on: SNB-19 CNS
U251 CNS = tested on: U251 CNS
PC-3 prostate = tested on: PC-3 prostate
SK-MEL-5 melanoma = tested on: SK-MEL-5 melanoma
UACC-62 melanoma = tested on: UACC-62 melanoma
LOX IMVI melanoma = tested on: LOX IMVI melanoma
SK-MEL-28 melanoma = tested on: SK-MEL-28 melanoma

Measured: growth

COc1cc(NC(=O)CSc2nc3ccc(C)cc3c(=O)n2-c2ccccc2)cc(OC)c1OC
inactive: HCT-15 colon 81.1% | HT29 colon 109% | SNB-75 CNS 57.4% | SNB-19 CNS 88% | U251 CNS 93.9% | PC-3 prostate 82% | SK-MEL-5 melanoma 77.8% | UACC-62 melanoma 77.5% | LOX IMVI melanoma 75.9% | SK-MEL-28 melanoma 83.7%

O=C(Nc1ccc(F)cc1)c1cc([N+](=O)[O-])ccc1O
inactive: HCT-15 colon 68.1% | HT29 colon 61.7% | SNB-75 CNS 78.1% | SNB-19 CNS 70.9% | U251 CNS 61.6% | PC-3 prostate 54.7% | SK-MEL-5 melanoma 30% | UACC-62 melanoma 36.8% | LOX IMVI melanoma 56.3% | SK-MEL-28 melanoma 55.9%

Nc1nc(N)c2nc(CNc3ccc(C(=O)CC(CCC(=O)O)C(=O)O)cc3)cnc2n1 (stereo not given)
inactive: HCT-15 colon 33.3% | HT29 colon 36.7% | SNB-75 CNS 71.7% | SNB-19 CNS 42.9% | U251 CNS 36.2% | PC-3 prostate 33.6% | SK-MEL-5 melanoma 22.8% | UACC-62 melanoma 26.6% | LOX IMVI melanoma 20.5% | SK-MEL-28 melanoma 68.7%

CN1CCN(CCCOc2ccc3nc(Nc4ccc(C(F)(F)F)c(Cl)c4)ccc3c2)CC1
inactive: SK-MEL-5 melanoma 34.1%
active: HCT-15 colon -36.9% | HT29 colon -67.2% | SNB-75 CNS 4.61% | SNB-19 CNS -41.2% | U251 CNS -62.3% | PC-3 prostate 8.45% | UACC-62 melanoma -36.3% | LOX IMVI melanoma -83.1% | SK-MEL-28 melanoma -73.2%

Cc1ccc(-c2csc3nc(C)c(CCCl)c(=O)n23)cc1
inactive: HCT-15 colon 98.5% | HT29 colon 105% | SNB-75 CNS 74.7% | SNB-19 CNS 100% | U251 CNS 106% | PC-3 prostate 83.5% | SK-MEL-5 melanoma 89.7% | UACC-62 melanoma 88.2% | LOX IMVI melanoma 89.1% | SK-MEL-28 melanoma 113%

CCCCCC/C=C\CCCCCCCCOc1ccc(CCOP(=O)(O)OCC[N+](C)(C)C)cc1
inactive: HCT-15 colon 85% | HT29 colon 30.2% | SNB-75 CNS 75.3% | SNB-19 CNS 39.4% | U251 CNS 27.5% | PC-3 prostate 14.8% | SK-MEL-5 melanoma 84.9% | UACC-62 melanoma 71.1% | LOX IMVI melanoma 81.3% | SK-MEL-28 melanoma 95.5%

Clc1ccc(/C=C/c2nc(N3CCOCC3)c3nc(Cl)c(Cl)cc3n2)cc1
inactive: HCT-15 colon 94.3% | HT29 colon 105% | SNB-75 CNS 94.3% | SNB-19 CNS 101% | U251 CNS 103% | PC-3 prostate 102% | SK-MEL-5 melanoma 90.2% | UACC-62 melanoma 106% | LOX IMVI melanoma 99.8% | SK-MEL-28 melanoma 111%

N#CC1=C(N)OC2=C(C(=O)CCC2)C1c1ccco1 (stereo not given)
inactive: HCT-15 colon 104% | HT29 colon 109% | SNB-75 CNS 95.7% | SNB-19 CNS 98.3% | U251 CNS 99.3% | PC-3 prostate 102% | SK-MEL-5 melanoma 101% | UACC-62 melanoma 112% | LOX IMVI melanoma 96.4% | SK-MEL-28 melanoma 111%

Nc1c(C(=O)Nc2ccccc2)sc2nc3c(cc12)CN(Cc1ccccc1)CC3
active: SNB-75 CNS -46.2%
inactive: HCT-15 colon 73.3% | HT29 colon 78.8% | SNB-19 CNS 76.1% | U251 CNS 75% | PC-3 prostate 67.3% | SK-MEL-5 melanoma 85.6% | UACC-62 melanoma 70.6% | LOX IMVI melanoma 67% | SK-MEL-28 melanoma 60.3%

CCOC(=O)c1cc(/C(=N\O)c2cc(OC)c(OC)c(OC)c2)n2c(C)cccc12
active: HT29 colon 9.58% | SNB-75 CNS 9.5%
inactive: HCT-15 colon 25.7% | SNB-19 CNS 42.5% | U251 CNS 26.2% | PC-3 prostate 31.4% | SK-MEL-5 melanoma 14.5% | UACC-62 melanoma 27% | LOX IMVI melanoma 37.9% | SK-MEL-28 melanoma 58.4%

COc1cc(C(=O)/C=C/c2cc(C(=O)c3cc(OC)c(OC)c(OC)c3)ccc2OC)ccc1N
active: HCT-15 colon -10.2% | HT29 colon -58.3% | SNB-19 CNS -7.07% | U251 CNS -79.9% | PC-3 prostate -20.6% | SK-MEL-5 melanoma -83.3% | UACC-62 melanoma -79.8% | LOX IMVI melanoma -78.8% | SK-MEL-28 melanoma -53.4%
inactive: SNB-75 CNS 29.5%

CC(=O)Nc1ccc(S(=O)(=O)N2C(=O)CCC2C(=O)Nc2ccc(Br)cc2)cc1 (stereo not given)
active: HCT-15 colon 7.48% | LOX IMVI melanoma 6.05%
inactive: HT29 colon 21.4% | SNB-75 CNS 59% | SNB-19 CNS 46.1% | U251 CNS 22.2% | PC-3 prostate 17% | SK-MEL-5 melanoma 17.6% | UACC-62 melanoma 15.3% | SK-MEL-28 melanoma 50.2%

COc1ccc([N+](=O)[O-])c(/C=C/C(=O)c2ccccn2)c1
inactive: HCT-15 colon 57.5% | HT29 colon 58.8% | SNB-75 CNS 67.2% | SNB-19 CNS 97.6% | U251 CNS 42.2% | PC-3 prostate 82.1% | SK-MEL-5 melanoma 90% | UACC-62 melanoma 94.7% | LOX IMVI melanoma 41% | SK-MEL-28 melanoma 100%

CCN1C(=O)N[C@H]2[C@@H]3NC(=O)c4ccc(Cl)n4[C@@H]3C[C@]21O
active: HT29 colon 2.91% | SNB-75 CNS -2.5% | SNB-19 CNS -8.44% | U251 CNS -5.63% | PC-3 prostate 9.77% | SK-MEL-5 melanoma -28.7% | UACC-62 melanoma -20.9% | LOX IMVI melanoma -6.47% | SK-MEL-28 melanoma -6.88%
inactive: HCT-15 colon 13.4%

CCCCn1c(=O)c(C2CNC(=O)c3ccccc3N2)cc2ccccc21 (stereo not given)
inactive: HCT-15 colon 101% | HT29 colon 103% | SNB-75 CNS 84% | SNB-19 CNS 91% | U251 CNS 98% | PC-3 prostate 106% | SK-MEL-5 melanoma 102% | UACC-62 melanoma 88.4% | LOX IMVI melanoma 97.3% | SK-MEL-28 melanoma 102%

O=C(Cc1n[nH]c(=O)c2ccccc12)OCc1c(Cl)cccc1Cl
inactive: HCT-15 colon 43.6% | HT29 colon 51.4% | SNB-75 CNS 90% | SNB-19 CNS 105% | U251 CNS 54% | PC-3 prostate 80.5% | SK-MEL-5 melanoma 56.9% | UACC-62 melanoma 70.4% | LOX IMVI melanoma 47.1% | SK-MEL-28 melanoma 112%
